Test results as given in PubChem BioAssay (NCI).
Compounds without any hit were thinned out: in the full panel of roughly 79,000, 15% have a hit. Unmarked numbers belong to inactive results. Calls of active or inactive are those of the source. Cut-off read from the data, not from the text of the source: active = growth inhibition above about 70%; inactive = the rest.

Assays:
[1] = NCI Yeast Anticancer Drug Screen. Data for the rad50 strain (AID 155);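 note: 0% = growth of vehicle-only cultures of the same strain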; conditions: S. cerevisiae rad50 strain growth inhibition, stronger effect = higher value
How it was run: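 Genetically altered yeast (DNA repair pathway); compound treatment; growth inhibition vs vehicle ctrl.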

[2] = NCI Yeast Anticancer Drug Screen. Data for the mec2-1 strain (AID 157); conditions: S. cerevisiae mec2-1 strain, stronger effect = higher value
How it was run: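 Test agents were screened against the mec2-1 yeast strain, with defined DNA repair or cell cycle alteration. Growth was scored as inhibition against vehicle-only controls.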

[3] = NCI Yeast Anticancer Drug Screen. Data for the sgs1 mgt1 strain (AID 161);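 note: 0% = growth of cultures given vehicle only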; conditions: S. cerevisiae sgs1 mgt1 strain, stronger effect = higher value
How it was run: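 Mutant yeast exposed to compound; growth scored against vehicle-only wells.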

[4] = NCI Yeast Anticancer Drug Screen. Data for the cln2 rad14 strain (AID 165);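 note: 0% = growth equal to vehicle treated cultures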; conditions: S. cerevisiae cln2 rad14 strain, stronger effect = higher value
How it was run: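 Growth of compound-exposed yeast (cln2 rad14 genotype) measured and expressed as inhibition relative to vehicle.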

[5] = NCI Yeast Anticancer Drug Screen. Data for the bub3 strain (AID 167); conditions: S. cerevisiae bub3 mutant strain, stronger effect = higher value
How it was run: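 Yeast carrying a defined mutation is treated with each compound, and growth is compared with that of vehicle-exposed cells to give inhibition.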

[6] = NCI Yeast Anticancer Drug Screen. Data for the mlh1 rad18 strain (AID 175); conditions: S. cerevisiae mlh1 rad18 strain growth inhibition, stronger effect = higher value
How it was run: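 In this whole-cell yeast screen, a strain with altered DNA damage repair is challenged with compound, and its growth is measured against matched vehicle-treated controls.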

[7] = at 5.0 µM (retest, dose inferred, filed as 0.5)
[8] = at 50.0 µM (retest, dose inferred, filed as 5.0)

Row | SMILES | growth inhibition [1, 7] | growth inhibition [1, 8] | growth inhibition ([1]; at 50.0 µM) | growth inhibition [2, 7] | growth inhibition [2, 8] | growth inhibition ([2]; at 50.0 µM) | growth inhibition [3, 7] | growth inhibition [3, 8] | growth inhibition ([3]; at 50.0 µM) | growth inhibition [4, 7] | growth inhibition [4, 8] | growth inhibition ([4]; at 50.0 µM) | growth inhibition [5, 7] | growth inhibition [5, 8] | growth inhibition ([5]; at 50.0 µM) | growth inhibition [6, 7] | growth inhibition [6, 8] | growth inhibition ([6]; at 50.0 µM)
1 | Clc1ccc(OCCC(Cn2ccnc2)c2ccc(Cl)cc2Cl)c(Cl)c1 (stereo not given) | 94% (active) | 98% (active) | 66% | 91% (active) | 99% (active) | 55.9% | 94% (active) | 98% (active) | 58.2% | 86% (active) | 97% (active) | 64% | 93% (active) | 98% (active) | 48.1% | 90% (active) | 98% (active) | 55.7%
2 | CCCC(=O)OCc1cc(=O)n(C)c2c3c4c(cc12)c(C)cc(=O)n4CO3 | 86% (active) | 99% (active) | 25% | 58% | 100% (active) | -11.2% | 79% (active) | 100% (active) | 22.8% | 63% | 99% (active) | 13.6% | 84% (active) | 98% (active) | -11% | 83% (active) | 99% (active) | 22.4%
3 | ClCc1nc2ccccc2c2ccccc12 | 15% | 50% | 73.8% (active) | 22% | 26% | 20.8% | 7% | 21% | 55.9% | 10% | 13% | -28.2% | 20% | 67% | 61.1% | 12% | 43% | 83.5% (active)
4 | COc1ccc(CSC(=S)Nc2ccc(Cl)c([N+](=O)[O-])c2)cc1 | 48% | 92% (active) | 88.5% (active) | 50% | 95% (active) | 77.1% (active) | 56% | 99% (active) | 88.4% (active) | 43% | 97% (active) | 9% | 77% (active) | 99% (active) | 21.5% | 79% (active) | 98% (active) | 94.1% (active)
5 | CCc1cc(C)cc(NC(=O)OC2CCCCC2C)c1 (stereo not given) | 42% | 66% | 90.2% (active) | 35% | 49% | 91% (active) | 35% | 92% (active) | 91.2% (active) | 20% | 69% | 89.1% (active) | 37% | 85% (active) | 91.3% (active) | 38% | 72% (active) | 90.4% (active)
6 | CC(=O)CCCOC(C)=O | 63% | 78% (active) | 14.7% | 22% | 40% | -5.8% | 77% (active) | 78% (active) | 7.85% | 10% | 22% | 24.6% | 62% | 86% (active) | -0.55% | 45% | 75% (active) | 31.6%
7 | Cc1ccc(S(=O)(=O)OCCc2ccc(Cl)cc2)cc1 | -10% | -21% | -19.6% | -11% | -13% | -10.3% | -6% | 41% | -10.4% | -15% | -20% | -16.5% | 9% | 22% | 71.2% (active) | -14% | -12% | -7.75%
8 | Oc1ccc(C(c2ccccc2)(c2ccccc2)c2ccccc2)cc1O | -8% | 99% (active) | 98.2% (active) | -2% | 100% (active) | 98.7% (active) | -4% | 99% (active) | 98.3% (active) | 0% | 97% (active) | 97.4% (active) | -4% | 99% (active) | 98% (active) | 0% | 99% (active) | 98% (active)
9 | C#CCOC(=O)Nc1nc2ccc(SC#N)cc2s1 | 9% | 90% (active) | 97.8% (active) | -5% | 87% (active) | 96.8% (active) | 3% | 98% (active) | 97.7% (active) | 0% | 92% (active) | 96.4% (active) | 14% | 90% (active) | 97.6% (active) | 4% | 96% (active) | 97.2% (active)
10 | O=C(O)C(Cc1ccc(O)cc1)NC(=O)N(c1ccccc1)c1ccccc1 (stereo not given) | 0% | 38% | 17.2% | -11% | 52% | 25.1% | -205% | 79% (active) | 30.8% | 3% | 39% | 61.6% | 2% | 28% | 19% | -4% | 74% (active) | 28.5%
